Consider 16 molecules from PubChem BioAssay (NCI).

SMILES strings stand for the structures. This is part of a sample that, as a whole, favours compounds with a hit. Of some 79,000 tested, about 15% had one in any assay. Active and inactive are the calls of the source. No stated cut-off is given here; in the data, active means growth inhibition above about 70%; inactive means the rest.

A short description of this experiment: NCI Yeast Anticancer Drug Screen. Data for the sgs1 mgt1 strain (AID 161).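 Further: 0% = growth of cultures given vehicle only.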 To be noted: S. cerevisiae sgs1 mgt1 strain, at 5.0 µM (retest, dose inferred, filed as 0.5), stronger effect = higher value. The gist of the method:
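Genetically altered yeast, compound exposure, growth inhibition relative to vehicle.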
`O=C(O)/C=C/C(=O)Nc1cccc2ccccc12`: the growth inhibition is 21% (inactive).

In the case of `Cc1cc(O)c(C(=O)/C=C/c2ccnc3ccccc23)c(=O)o1`, the growth inhibition was 6% (inactive).

Consider `ONC1=Nc2ccccc2OCc2cc(Br)c(Br)cc2COc2ccccc2N=C1NO`, for which the growth inhibition is 18% (inactive).

Consider `NNC(=O)c1ccc(N)cc1O`, for which the growth inhibition was -2% (inactive).

As for `O=C(N/C(=C\c1ccc2c(c1)OCO2)c1nc2ccccc2s1)c1ccccc1`, the growth inhibition was 38% (inactive).

As to `CC1=NN(C(=O)c2ccncc2)C(=O)C1N=Nc1ccc(C)c([N+](=O)[O-])c1` (stereo unspecified), the growth inhibition is 29% (inactive).

With `COc1ccc2nc3cc(Cl)ccc3c(Nc3nccs3)c2c1`, the growth inhibition is 13% (inactive).

In the case of `S=C(S)NCCN1CCNCC1`, the growth inhibition is 0% (inactive).

Turning to `ClCc1nc2ccccc2c2ccccc12`, the growth inhibition is 7% (inactive).

Consider `ClC1=C(Cl)C(Cl)(C(Cl)(Cl)Cl)C(Cl)=C1Cl`, for which the growth inhibition is 99% (active).

As to `FC(F)(F)COP1(OCC(F)(F)F)=NP(OCC(F)(F)F)(OCC(F)(F)F)=NP(c2ccccc2)(c2ccccc2)=N1`, the growth inhibition is 3% (inactive).

As to `CC(C)c1c(P(=O)(c2ccccc2)c2ccccc2)n(C)c2ccccc12`, the growth inhibition is -30% (inactive).

Consider `CN(CCC1CCCCC1)CCC1CCCCC1`, for which the growth inhibition was 35% (inactive).

Take `Cc1nc(Cl)nc(N)c1[N+](=O)[O-]`: the growth inhibition was 3% (inactive).

Turning to `Nc1ccc2[nH]c3ccccc3c2c1`, the growth inhibition was -9% (inactive).

For `COc1ccc(NC(=O)CSC(N)=O)cc1`, the growth inhibition was 3% (inactive).
